Reference: PubChem BioAssay AID1347416 (National Center for Advancing Translational Sciences (NCATS), 2020)
About 1,600 (39%) of roughly 4,100 compounds were called active. Not shown: some 25% with an inconclusive outcome. Calls come from the whole dose curve; as a rule, active = well fitted inhibition curve with a large enough effect; inconclusive = small, poorly fitted or top-dose-only effect; inactive = no such curve, though single readings can be large or run the other way. The list shows a part of the results.

Assay: qHTS Validation assay for Inhibitors of Plasmodium falciparum Dd2 growth in vitro; note: nearly all actives have a fitted effect of over 70% in size
Conditions: P. falciparum Dd2 in RBCs, SYBR Green growth, 72 h; series mostly up to 28.7 µM; activity change, negative = inhibition: at the top concentration
Description: Malaria, a parasitic disease spread to humans through the bite of a Plasmodium infected Anopheles mosquito, continues to be a global health burden affecting millions of people, with an estimated 228 million cases and 405,000 deaths in 2018. Concerns about safety and limitations of current antimalarial treatments strongly emphasize the need to develop new therapeutic options. The scarce number of chemotypes and validated drug targets with efficacy against the liver stage, have hindered development of new antimalarials. To address this, a chemoprophylactic drug discovery effort was conducted through a combined phenotypic high-throughput asexual blood stage and liver stage screen, providing a robust foundation to identify liver-stage active lead chemotypes. Compounds were initially screened against Plasmodium falciparum Dd2 strain parasites using a in vitro SYBRGreen-1 based 72 hr proliferation assay to identify novel chemotypes to advance to liver stage assays. NIH/NCATS Early Translation Branch Assay Submitter (PI): Anton Simeonov Ph.D.
[…] Assay Protocol: PROTOCOL TABLE (as described by Inglese et al., 2007) SEQUENCE No. (e.g., 1, 2, 3, etc.); PARAMETER (e.g., Cells, Incubation, Reagent, etc.); VALUE; DESCRIPTION SEQUENCE, Parameter, Description 1; Reagent; 3 uL complete malaria growth medium, 1536 TC treated Black clear bottom plate 2; Controls; 23 nL positive control artesunate (300 nM final) to column 1; Neutral control DMSO to columns 2-4 3; Compound; 23 nL of compounds in dose response concentration (29 uM to 0.5 nM final) 4; Reagent; 5 uL malaria infected red blood cells (2.5% hematocrit final, 0.3% parasitemia 5; Time; 72 hours at 37C (5% O2, 5% CO2, 90% N2; 95% Rh) 6; Reagent; 2 uL lysis buffer/SYBRGreen-1, 25 sec shake immediately following dispense 7; Time; ~16 hours at 37C (5% O2, 5% CO2, 90% N2; 95% Rh) 8; Detector; EnVision (PerkinElmer) bottom read at 485/14nm excitation and 535/25 nm emission NOTES (numbers refer to sequence above): 1; Complete Malaria Growth Media: 1X RPMI-1640 w/L-glutamine, 5.5g/L Albumax II, 367 uM Hypoxanthine, 25 mM HEPES, 0.25% Sodium Bicarbonate, 35 uM Gentamicin sulfate 2; Controls were added using the Kalypsis Pintool (Wako USA) equipped with 1536 pinhead 3; Compounds were added in a 7-point, titration with a high final concentration of 29 uM by Pintool from seven inter-plate titrations of library plates and two DMSO control plates at the beginning and end (see Yasgar et al., 2008). 4; Red blood cells infected with Plasmodium falciparum Dd2 parasites were used. 6; Lysis buffer: 20 mM Tris-HCl, 10 mM EDTA, 0.16% Saponin, 1.6% Triton-X, 10X SYBR Green. REFERENCE: Inglese J, Shamu CE, Guy RK. 2007. Reporting data from high-throughput screening of small-molecule libraries. Nat Chem Biol. doi:10.1038/nchembio0807-438 Yasgar A, Shinn P, Jadhav A, Auld D, Michael S, Zheng W, Austin CP, Inglese J, Simeonov A. 2008. Compound Management for Quantitative High-Throughput Screening. J Lab Autom 13:79-89. doi:10.1016/j.jala.2007.12.004
% is set by controls: 0 for no effect and ±100 for the full control effect; potency is the fitted concentration of half-maximal effect.

Potency, active:
COc1cc(O)c(C(CCN2CCCCC2)c2ccc(N(C)C)cc2)c(OC)c1 (stereo unspecified) 2.66 µM, COc1cc(O)c(C(CCN2CCCCC2)c2cc(OC)c(OC)c(OC)c2)c(OC)c1 (stereo unspecified) 2.66 µM, CCCC(=O)NC(c1ccc(C(C)C)cc1)c1ccc2cccnc2c1O (stereo unspecified) 13.3 µM, O=C(Nc1ccncc1)Nc1ccc(Cl)cc1 10.6 µM, CCCNCC(O)COc1ccccc1C(=O)CCc1ccccc1 (stereo unspecified) 0.842 µM, CN1N=C2c3ccccc3CCC2C1c1ccc(F)cc1 (stereo unspecified) 5.96 µM, CCCNC(=O)c1ccc(N2CCC3(CC2)CC(c2cccc(Br)c2)=NO3)c(NC(=O)c2ccco2)c1 2.99 µM, COc1ccc(CC(=O)NCc2cc(C)cc3c(C)c(C)[nH]c23)c(OC)c1 8.41 µM, COc1ccccc1C1CC(c2ccccc2)=NN1C(=O)c1ccccc1 (stereo unspecified) 2.37 µM, COc1cncc(Nc2cnc3ccc(-c4ccc(OC)c(OC)c4)nn23)c1 1.22 µM, O=c1cc(CSc2ccc(Cl)cc2)nc(-c2ccccn2)[nH]1 5.96 µM, CC(C)(Oc1nn(Cc2cccc(Cl)c2)c2ccccc12)C(=O)NCCN1CCOCC1 5.31 µM, CCOC(=O)c1ccc2c(c1)N(CC(=O)N(C)c1ccccc1)C(=O)c1ccccc1S2 10.6 µM, COc1ccc(-c2cnc3[nH]cc(CC(=O)NCc4cccnc4)c3c2)cn1 6.85 µM, CCN(CCCNC(=O)c1nn(-c2ccc(OC)c(Cl)c2)c(=O)c2c1c1ccccc1n2C)c1cccc(C)c1 15 µM, O=C1NC(=NC2CCCC2)C2(CCN(Cc3ccccc3)C2)N1c1cc(F)cc(F)c1 (stereo unspecified) 7.5 µM, Cc1cc(NC2CCCCC2)nc(NCc2ccccc2)n1 16.8 µM, CN1CCN(C(=O)c2ccc3c(c2)N(Cc2c(F)cccc2Cl)C(=O)c2ccccc2S3)CC1 0.0596 µM, CC(C)CC(NC(=O)C(NC(=O)OC(C)(C)C)C(C)C)C(=O)NC(CCC(=O)OCc1ccccc1)C(N)=O (stereo unspecified) 8.41 µM, COc1ccccc1-c1nnc2n1C(C(=O)NCCc1ccc(Cl)cc1)CC2 (stereo unspecified) 3.35 µM, CCOC(=O)c1c(CN2CCN(CCO)CC2)n(-c2ccccc2)c2cc(Br)c(O)cc12 5.96 µM, CCCCc1cc(=O)oc2cc(C)cc(OCC(=O)Nc3cccnc3)c12 0.596 µM, CCOC(=O)c1nc2cc3n(c(CC(C)C)c-2c1C)CC(C)=C3C 7.5 µM, Cc1cc([N+](=O)[O-])ccc1NC(=O)COc1nsnc1N1CCOCC1 6.68 µM, CCC(=O)O[C@]1(C(=O)CCl)[C@@H](C)C[C@H]2[C@@H]3C[C@H](F)C4=CC(=O)C=C[C@]4(C)[C@@]3(F)[C@@H](O)C[C@@]21C 10.6 µM, CN1CCOc2c(C(=O)NCc3cccnc3)cc(-c3cccc4[nH]ccc34)cc21 8.63 µM, O=C(Nc1ccccc1O)c1ccc(NC(=O)C2CC2)cc1 4.73 µM, Cc1ccc(C(=O)N2CCC(c3c[nH]c4ccccc34)(c3c[nH]c4ccccc34)CC2)cc1 8.41 µM

Activity change, negative = inhibition, inactive:
COc1ccc(C(=O)N2CCCn3cc(-c4ccccc4F)nc32)cn1 19.7%, Cn1cnc(S(=O)(=O)N2CCCOCCNC(=O)[C@@H]3CCC[C@@H]32)c1 21.7%, N=c1ccn(Cc2c(Cl)cccc2Cl)cc1 -15.6%, Cc1ccc(CCNC(=O)C2CCN(C(=O)c3cc4c(=O)[nH]c(C)cn4n3)CC2)cc1 7.15%, CCN(C(=O)Cn1nc2c3cc(F)ccc3n(Cc3cccc(C)c3)cc-2c1=O)c1cccc(C)c1 43.5%, CC1=C[C@@H](CNC(C)C)[C@H](C(C)C)C[C@H]1Cc1nnc(C(C)(C)C)o1 -18.7% [at 43.1 µM], CCOC(=O)Cn1c2c(c(=N)c3c1CCC3)CCC2 -10.2%, CC(C)CNC(=O)c1ccc2c(c1)NC(C)(CNc1ccccc1)CO2 (stereo unspecified) 12.1% [at 43.1 µM], Cc1ccc(-c2csc3nc[nH]c(=O)c23)c(C)c1 48.1%, CCc1ccc(NC(=O)C2CCN(C(=O)c3nnn4cc(C)[nH]c(=O)c34)CC2)cc1 30.5%, O=c1c2cc3c(cc2nc2sc(Nc4ccc(F)cc4F)nn12)OCO3 20.7%, COc1ccccc1CC(=O)N1CCC(n2cc(-c3nc(C)no3)nn2)CC1 1.69%, COc1ccc(CNC(=O)C2CCN(C(=O)c3cc4c(=O)[nH]c(C)cn4n3)CC2)cc1 2.01%, O=C(COc1ccccc1)N[C@H]1CO[C@H]2[C@@H]1OC[C@@H]2n1nnnc1Oc1ccc2c(c1)OCO2 28.9%, COc1ccc(C(=O)N[C@@H]2CCC[C@@H]2C(=O)NC(C)C)cc1 -18.7%, Cc1ccc(CNC(=O)CN2CCN(Cc3ccc(F)cc3Cl)C2=O)cc1 24.2%, CCNc1ncnc2sc3c(c12)CCN(Cc1ccc[nH]1)C3 -12.8%, COc1cc(Cc2cnc(N)nc2N)cc(OC)c1OC -3.03%
